Among the test systems are OVCAR-5 ovarian; OVCAR-4 ovarian; SK-OV-3 ovarian; IGROV1 ovarian; OVCAR-3 ovarian; HS 578T breast; NCI/ADR-RES ovarian; T-47D breast; OVCAR-8 ovarian.
Test in all cases: NCI-60 one-dose screen, 48 h (100 = growth as untreated, 0 = no growth, -100 = all killed)
Settings in all cases: 10 µM unless noted

About 83,000 compounds went through this panel and 20% of them were active in at least one assay; those are over-represented in the sample as a whole.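 Testing used 96-well plates and a 48-hour single-concentration exposure. Example: -40 means 40% of the starting cells died.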 A number with no mark means an inactive call. Activity calls are given as the source filed them. Rule for the calls: active = growth percent below 10; inactive = the rest.

Regarding `Clc1ccc(-c2nnc(COc3ccc(C4=NNC(c5ccco5)C4)cc3)o2)cc1` (centres undefined), the growth with OVCAR-5 ovarian is 95%; with OVCAR-4 ovarian it was 77%; with SK-OV-3 ovarian it was 98.2%; with IGROV1 ovarian it was 85.4%; in the experiment on OVCAR-3 ovarian it was 91.3%; with HS 578T breast, 95.7%. Further, the growth is 72.6% with NCI/ADR-RES ovarian and 25.7% in the experiment with T-47D breast.

`CCOC(=O)C(CC(=O)O)=C(C(=O)OCC)C(=O)OCC`: the growth in the experiment on OVCAR-8 ovarian is 99.9%; in the experiment with OVCAR-5 ovarian, 109%; with OVCAR-4 ovarian, 90.2%; with SK-OV-3 ovarian, 110%; in the experiment with OVCAR-3 ovarian, 111%; with HS 578T breast it was 107%. For the same molecule, the growth is 112% in the experiment on NCI/ADR-RES ovarian and 100% in the experiment on T-47D breast.

As for `COc1ccc2sc3c(NCCCN)nc4ccccc4c3c(=O)c2c1`, the growth in the experiment with OVCAR-8 ovarian was 0.199% (active); with OVCAR-4 ovarian, 34.5%; in the experiment with IGROV1 ovarian, 58.6%; in the experiment with OVCAR-3 ovarian it was -22.4% (active); with HS 578T breast, 70.9%; in the experiment on NCI/ADR-RES ovarian, 68.3%. For the same molecule, the growth in the experiment on T-47D breast is -32.6% (active).

`COc1ccc(/C=C2\NC(=O)NC2=O)cc1O`: the growth was 98.5% in the experiment on OVCAR-8 ovarian; 108% in the experiment on OVCAR-5 ovarian; 103% in the experiment on SK-OV-3 ovarian; 107% with IGROV1 ovarian; 116% with OVCAR-3 ovarian; 109% in the experiment on HS 578T breast. Moreover, the values for the growth in the experiment on NCI/ADR-RES ovarian and with T-47D breast were 102% and 100%, respectively.

`CCCC(c1nnnn1C1CCCCC1)N1CCN(C(=O)c2ccco2)CC1` (centres undefined): the growth is 86.4% with OVCAR-8 ovarian; 89.4% in the experiment with OVCAR-5 ovarian; 79.5% in the experiment with SK-OV-3 ovarian; 69.2% in the experiment on IGROV1 ovarian; 25.2% in the experiment with OVCAR-3 ovarian; 60.7% with HS 578T breast. Further, the growth is 46.1% with NCI/ADR-RES ovarian and 92.9% with T-47D breast.

In the case of `Brc1ccc(Oc2ccc(Nc3ncnc4onc(-c5ccccc5)c34)cc2)cc1`, the growth was 97.8% in the experiment with OVCAR-8 ovarian; 105% in the experiment with OVCAR-5 ovarian; 88.2% with OVCAR-4 ovarian; 96.5% in the experiment with IGROV1 ovarian; 119% with OVCAR-3 ovarian; 96.8% in the experiment on HS 578T breast. Also, the values for the growth in the experiment with NCI/ADR-RES ovarian and in the experiment with T-47D breast were 94.1% and 77.8%, respectively.

As for `O=C(/C=C/c1ccccn1)c1ccc(OCc2nnc(-c3ccc(Cl)cc3)o2)cc1`, the growth was 20.8% in the experiment with OVCAR-8 ovarian; 31% in the experiment with OVCAR-4 ovarian; 26.8% in the experiment on SK-OV-3 ovarian; -22.6% (active) in the experiment with IGROV1 ovarian; 18.6% in the experiment with OVCAR-3 ovarian; 65.7% with HS 578T breast. Moreover, the growth was 42.5% in the experiment on NCI/ADR-RES ovarian and -13.7% (active) in the experiment on T-47D breast.

With `COc1ccc(C2=C(c3cccc(OC)c3)C(=O)c3ccc(C)nc3C2=O)cc1`, the growth was 42.3% in the experiment on OVCAR-8 ovarian; 104% in the experiment on OVCAR-5 ovarian; -95.8% (active) in the experiment on OVCAR-4 ovarian; 43% with IGROV1 ovarian; 7.59% (active) with OVCAR-3 ovarian; 52.5% in the experiment on HS 578T breast. Also, the results for the growth in the experiment with NCI/ADR-RES ovarian and in the experiment with T-47D breast were 17.1% and -41.4% (active), respectively.

`COc1cccc(C(=O)NC(c2ccc(C)cc2)c2cc(Cl)c3cccnc3c2O)c1` (centres undefined): the growth is 1.23% (active) with OVCAR-8 ovarian; 38.6% with OVCAR-5 ovarian; 16.2% in the experiment with SK-OV-3 ovarian; -5.14% (active) in the experiment on IGROV1 ovarian; 30% with OVCAR-3 ovarian; 6.12% (active) with NCI/ADR-RES ovarian. Moreover, in the experiment on T-47D breast, the growth was 6.13% (active).

Consider `O=C(c1nc2ccccc2[nH]1)C1[C@@H](c2cccc(O)c2)C2CC3CCCCC3N2[C@@]12C(=O)Nc1cc(Cl)ccc12` (some centres undefined), for which the growth with OVCAR-8 ovarian was 52.5%; in the experiment on OVCAR-5 ovarian, 69.3%; in the experiment with OVCAR-3 ovarian it was 42.5%; in the experiment on HS 578T breast it was 57.1%; in the experiment on NCI/ADR-RES ovarian it was 85.2%; with T-47D breast, 34.3%.

As to `CN1C(=O)N(C)C2C1NN=c1s/c(=C\c3ccc([N+](=O)[O-])cc3)c(=O)n12` (centres undefined), the growth in the experiment on OVCAR-8 ovarian is 81.1%; with OVCAR-5 ovarian it was 86.1%; in the experiment with OVCAR-4 ovarian, 82.2%; in the experiment with IGROV1 ovarian, 57.4%; in the experiment on OVCAR-3 ovarian it was 22.7%; in the experiment on HS 578T breast, 67.5%. The growth in the experiment with NCI/ADR-RES ovarian is 61.5%; in the experiment with T-47D breast, 66.5%.

Take `CN1C(=O)N(C)C2C1NN=c1s/c(=C\c3ccc(Cl)cc3Cl)c(=O)n12` (centres undefined): the growth in the experiment on OVCAR-8 ovarian is 27.2%; in the experiment on OVCAR-5 ovarian, 32.5%; in the experiment with OVCAR-4 ovarian, 36.9%; in the experiment on OVCAR-3 ovarian, 3.93% (active); in the experiment with HS 578T breast, 23%; in the experiment on NCI/ADR-RES ovarian, 14.9%. Also, in the experiment on T-47D breast, the growth is 72.1%.

Regarding `CCCSC1=NC2C(N(CC)C(=O)N2CC)N1/N=C/C=C/c1ccccc1[N+](=O)[O-]` (centres undefined), the growth in the experiment on OVCAR-8 ovarian was 33.7%; in the experiment with OVCAR-5 ovarian, 48%; in the experiment with OVCAR-4 ovarian it was 39.9%; with IGROV1 ovarian it was 29.9%; in the experiment on OVCAR-3 ovarian, -15.8% (active); with HS 578T breast, 18.5%. For the same molecule, the growth is 13.4% in the experiment with NCI/ADR-RES ovarian and 64.1% in the experiment with T-47D breast.

For `CN(C)c1ccc(N=Cc2ccc(N3CCOCC3)cc2)cc1`, the growth is 62.7% in the experiment with OVCAR-8 ovarian; 111% in the experiment on OVCAR-5 ovarian; 94.7% with SK-OV-3 ovarian; -4.05% (active) in the experiment on OVCAR-3 ovarian; 107% in the experiment with HS 578T breast; 83.1% in the experiment with NCI/ADR-RES ovarian. For the same molecule, the growth in the experiment with T-47D breast is 94.4%.

For `COC(=O)[C@H]1CCCN1C(=O)[C@H]1CCCN1C(=O)[C@H](Cc1c[nH]c2ccccc12)NC(=S)Nc1cc(C(F)(F)F)cc(C(F)(F)F)c1`, the growth in the experiment with OVCAR-8 ovarian is 68.5%; in the experiment on OVCAR-5 ovarian, 71.1%; with SK-OV-3 ovarian, 85.2%; in the experiment with IGROV1 ovarian, 44.6%; in the experiment on OVCAR-3 ovarian, 63.7%; with HS 578T breast, 44.8%. The growth in the experiment with NCI/ADR-RES ovarian was 93.2%; in the experiment on T-47D breast it was 56.5%.

These data come from PubChem BioAssay (NCI).
